In PubChem BioAssay (Tox21):
A number with no mark means an inactive call. Records with an inconclusive call do not appear. Where a call stands in place of a potency, no number is given. Active and inactive are the calls of the source. Unless noted, calls come from the whole dose curve; as a rule, active = well fitted curve in the direction sought with a large enough effect in the repeat runs; inconclusive = weak or mixed curves; inactive = no such curve, though single readings can be large; an effect the other way counts as inactive or inconclusive.

Assays:
[1] = qHTS assay to identify small molecule antagonists of the estrogen receptor alpha (ER-alpha) signaling pathway using the BG1 cell line in the presence of 0.1 nM 17-beta-estradiol - cell viability counter screen (AID 1259241); note: nearly all actives have a fitted effect of over 40% in size
Procedure, shortened: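 Following 5 days in phenol red-free medium with charcoal-stripped serum, VM7Luc4E2 cells received test compounds alongside 0.1 nM 17beta-estradiol (final) at 37C for 22 hr. Live cells were then quantified via protease-substrate fluorescence.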

[2] = qHTS assay to identify small molecule antagonists of the androgen receptor (AR) signaling pathway using the MDA cell line in the presence of 0.5 nM R1881 - cell viability counter screen (AID 1259242); note: nearly all actives have a fitted effect of over 45% in size
Procedure, shortened: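 Concentration-response screen of compounds for toxicity in MDA-kb2 reporter cells: 16 hr at 37C with 0.5 nM R1881, endpoint live-cell protease fluorescence measured in the reporter wells.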

[3] = qHTS assay to identify small molecule HDAC inhibitors (AID 1259364);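 note: wild-type HCT-116 cells with endogenous class I/II HDAC activity; top concentration of the series differs between compounds; nearly all actives have a fitted effect of over 45% in size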
Procedure, shortened: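 Screening used wild-type human colon HCT-116 cells incubated overnight, dosed with compounds for 2 hours, and assayed with a homogeneous luminogenic HDAC I/II reagent for 30 minutes at room temperature.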

[4] = qHTS assay to identify small molecule HDAC inhibitors - cell viability counter screen (AID 1259365); note: series mostly up to about 92 µM; nearly all actives have a fitted effect of over 50% in size
Procedure, shortened: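 HCT-116 wild-type, overnight attachment; 2hr drug exposure, 37C; CellTiter-Glo luminescent ATP readout after 30min RT.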

[5] = qHTS assay to identify small molecule agonists of the sonic hedgehog signaling (Shh) pathway - cell viability counter screen (AID 1259366); note: nearly all actives have a fitted effect of over 50% in size; note: potency is the fitted concentration of half-maximal effect
Procedure, shortened: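 Compounds in DMSO were pin-transferred onto 3T3 Gli1-Luc cells that had settled 4hr; plates then stood 24hr at 37C and 5% CO2. One hour before the end, CellTiter-Fluor was added and fluorescence recorded.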

[6] = qHTS assay to identify small molecule antagonists of the sonic hedgehog signaling (Shh) pathway - cell viability counter screen (AID 1259367); note: nearly all actives have a fitted effect of over 55% in size; note: potency is the fitted concentration of half-maximal effect
Procedure, shortened: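 Cytotoxicity was assessed in parallel with Shh reporter activity by measuring live-cell protease fluorescence (CellTiter-Fluor) in NIH/3T3 cells stably carrying Gli1-Luc, treated with compound under conditioned medium stimulation for 23 hr plus 1 hr reagent incubation.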

[7] = qHTS assay to identify small molecule agonists of the sonic hedgehog signaling (Shh) pathway (AID 1259368; calls by dose curve;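 note: NIH/3T3-derived 3T3Gli1-Luc cells carrying a stable Gli1-driven firefly luciferase reporter; series mostly up to about 92 µM; nearly all actives have a fitted effect of over 15% in size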)
Procedure, shortened: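 Hedgehog pathway agonism scored by increased firefly luciferase luminescence in 3T3Gli1-Luc cells treated 24 hr at 37 C; detection used a 30 min room-temperature reagent incubation.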

[8] = qHTS assay to identify small molecule antagonists of the sonic hedgehog signaling (Shh) pathway (AID 1259369; calls by dose curve; note: nearly all actives have a fitted effect of over 45% in size)
Procedure, shortened: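 NIH/3T3 stable Gli1-Luc clone, 2,000 cells/well, 4hr settle; cpd + conditioned medium 24hr; Luc reagent 30min RT; luminescence.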

[9] = molecular target: Estrogen receptor beta (Homo sapiens) (UniProt Q92731); experiment: qHTS assay to identify small molecule agonists of the estrogen receptor beta (ER-beta) signaling pathway (AID 1259377; active = well fitted activation curve with a large enough effect in the signal ratio in the repeat runs, not every such curve was filed as active; the % refers to the signal ratio)
Sequence of Estrogen receptor beta (Homo sapiens) (Q92731 whole entry, looked up): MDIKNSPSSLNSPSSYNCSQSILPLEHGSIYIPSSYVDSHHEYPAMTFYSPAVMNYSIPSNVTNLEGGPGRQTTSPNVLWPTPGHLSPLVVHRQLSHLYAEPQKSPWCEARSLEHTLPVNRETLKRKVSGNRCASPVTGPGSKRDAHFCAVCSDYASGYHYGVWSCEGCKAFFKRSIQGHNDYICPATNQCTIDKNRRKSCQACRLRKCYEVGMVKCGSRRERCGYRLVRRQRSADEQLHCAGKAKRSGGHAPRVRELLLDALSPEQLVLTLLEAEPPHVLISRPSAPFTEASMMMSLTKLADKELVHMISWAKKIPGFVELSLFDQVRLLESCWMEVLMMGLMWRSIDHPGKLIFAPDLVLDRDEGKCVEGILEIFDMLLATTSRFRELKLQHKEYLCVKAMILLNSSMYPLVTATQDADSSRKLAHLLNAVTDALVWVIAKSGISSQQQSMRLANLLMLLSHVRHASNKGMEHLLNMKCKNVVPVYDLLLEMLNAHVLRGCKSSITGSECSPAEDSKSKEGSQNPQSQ
Procedure, shortened: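 qHTS in ER-beta-UAS-bla HEK293T cells: 6 hr settling, then 16 hr compound at 37C, then LiveBLAzer substrate 2 h at RT before fluorescence reading.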

[10] = molecular target: Estrogen receptor beta (Homo sapiens) (UniProt Q92731); experiment: qHTS assay to identify small molecule antagonists of the estrogen receptor beta (ER-beta) signaling pathway (AID 1259378; active = well fitted inhibition curve with a large enough effect in the signal ratio in the repeat runs, not every such curve was filed as active; the % refers to the signal ratio)
Procedure, shortened: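 ER-beta-UAS-bla HEK293T (GripTite) cells in 2% charcoal-stripped FBS medium were preincubated 6 hr at 37C, dosed with compound, then stimulated with 1 nM E2 (final) for 16 hr; beta-lactamase reporter read by B/G FRET fluorescence after 2 hr substrate loading.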

[11] = qHTS assay to identify small molecule agonists of the androgen receptor (AR) signaling pathway in the presence of an antagonist - cell viability counter screen (AID 1259379);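 note: MDA-kb2 human breast cancer cells carrying an MMTV luciferase reporter; series mostly up to about 92 µM; nearly all actives have a fitted effect of over 25% in size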
Procedure, shortened: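 MDA-kb2 viability measured by CellTiter-Fluor fluorescence in the same wells as the luciferase signal; nilutamide 3.0uM final; 15-point compound titration; 16 hr at 37C.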

[12] = qHTS assay to identify small molecule agonists of the estrogen receptor beta (ER-beta) signaling pathway - cell viability counter screen (AID 1259380); note: nearly all actives have a fitted effect of over 30% in size
Procedure, shortened: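 Measured: luminescence from CellTiter-Glo after 30 min at room temperature, added to wells already read for the LiveBLAzer FRET reporter (2 hr substrate); ER-beta-UAS-bla HEK293T cells had 16 hr compound treatment at 37C, 5% CO2.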

[13] = qHTS assay to identify small molecule antagonists of the estrogen receptor beta (ER-beta) signaling pathway - cell viability counter screen (AID 1259382); note: series mostly up to about 92 µM; nearly all actives have a fitted effect of over 55% in size
Procedure, shortened: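 Readout: luminescence, CellTiter-Glo, same wells as bla assay. System: ER-beta-UAS-bla GripTite HEK293T, 2% charcoal-stripped FBS. Exposure: compounds plus 1nM 17-beta-estradiol, 16 hr, 37C.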

[14] = molecular target: Estrogen receptor (Homo sapiens) (UniProt P03372); experiment: qHTS assay to identify small molecule agonists of the estrogen receptor alpha (ER-alpha) signaling pathway in the presence of an antagonist (AID 1259383; calls by dose curve; note: top concentration of the series differs between compounds; nearly all actives have a fitted effect of over 15% in size)
Sequence of Estrogen receptor (Homo sapiens) (P03372 whole entry, looked up): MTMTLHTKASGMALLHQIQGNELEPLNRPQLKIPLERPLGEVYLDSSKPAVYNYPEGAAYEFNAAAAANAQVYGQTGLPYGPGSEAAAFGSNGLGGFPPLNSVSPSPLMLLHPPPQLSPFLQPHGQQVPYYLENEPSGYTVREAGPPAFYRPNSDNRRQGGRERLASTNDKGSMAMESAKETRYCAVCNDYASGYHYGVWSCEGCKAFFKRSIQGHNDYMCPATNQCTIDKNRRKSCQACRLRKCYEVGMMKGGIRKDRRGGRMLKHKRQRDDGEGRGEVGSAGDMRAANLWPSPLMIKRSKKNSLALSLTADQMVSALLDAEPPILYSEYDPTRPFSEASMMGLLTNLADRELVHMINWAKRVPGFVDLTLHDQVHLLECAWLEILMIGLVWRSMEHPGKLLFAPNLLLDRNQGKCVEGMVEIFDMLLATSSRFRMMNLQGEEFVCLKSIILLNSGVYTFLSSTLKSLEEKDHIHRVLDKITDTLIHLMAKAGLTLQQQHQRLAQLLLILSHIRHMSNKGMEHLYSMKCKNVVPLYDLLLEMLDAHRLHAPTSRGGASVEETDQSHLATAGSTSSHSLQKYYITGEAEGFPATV
Procedure, shortened: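 Quantitative HTS confirmation: compounds titrated at 15 concentrations onto estrogen-deprived VM7Luc4E2 cells carrying a four-ERE luciferase construct, with ICI-182,780 present at 10.0nM final. Signal is luminescence after 22hr exposure.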

[15] = molecular target: Thyrotropin receptor (Homo sapiens) (UniProt P16473); experiment: qHTS assay to identify small molecule antagonists of the thyroid stimulating hormone receptor (TSHR) signaling pathway (AID 1259385; calls by dose curve; note: nearly all actives have a fitted effect of over 20% in size)
Sequence of Thyrotropin receptor (Homo sapiens) (P16473 whole entry, looked up): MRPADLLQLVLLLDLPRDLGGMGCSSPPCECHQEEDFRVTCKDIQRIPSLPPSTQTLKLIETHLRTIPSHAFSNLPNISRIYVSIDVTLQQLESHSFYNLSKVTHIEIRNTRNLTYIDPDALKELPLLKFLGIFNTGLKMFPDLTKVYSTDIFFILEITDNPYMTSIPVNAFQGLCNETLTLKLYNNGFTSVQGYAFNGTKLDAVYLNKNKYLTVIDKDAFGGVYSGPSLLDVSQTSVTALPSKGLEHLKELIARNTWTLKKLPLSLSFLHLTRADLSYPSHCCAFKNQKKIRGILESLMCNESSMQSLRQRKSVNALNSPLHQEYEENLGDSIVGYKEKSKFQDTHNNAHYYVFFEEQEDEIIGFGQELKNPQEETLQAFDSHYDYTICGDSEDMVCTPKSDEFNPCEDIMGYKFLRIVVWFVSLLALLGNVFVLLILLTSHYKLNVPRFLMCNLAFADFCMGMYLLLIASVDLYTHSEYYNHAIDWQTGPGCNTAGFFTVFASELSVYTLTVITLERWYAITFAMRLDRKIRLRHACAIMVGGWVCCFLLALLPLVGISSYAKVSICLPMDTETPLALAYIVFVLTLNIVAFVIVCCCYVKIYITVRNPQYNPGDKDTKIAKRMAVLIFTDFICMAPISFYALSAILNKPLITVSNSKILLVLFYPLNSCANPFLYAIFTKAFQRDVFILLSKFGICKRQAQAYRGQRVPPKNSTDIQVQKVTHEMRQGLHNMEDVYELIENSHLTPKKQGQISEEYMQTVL
Procedure, shortened: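 TSHR-HEK293 cells were plated and held 18 h at 37C/5% CO2, then given compound plus Ro20-1724 and stimulated with TSH at 1.5 ng/mL final. After 30 min at room temperature, cAMP was detected with cAMP-d2/anti-cAMP-cryptate (1 h) by fluorescence.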

[16] = qHTS assay to identify small molecule phospholipidosis (PLD) inducers (AID 1259344; active = well fitted curve in the direction sought with a large enough effect; an effect the other way counts as inactive or inconclusive)
Procedure, shortened: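 Cells (HepG2, 900 per well) attach for 4 h, receive LipidTOX Red and compound together, incubate 24 h at 37 C, are fixed 30 min with paraformaldehyde/Hoechst, then imaged at one site per well.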

[17] = qHTS assay to identify small molecule agonists or antagonists of the thyroid stimulating hormone receptor (TSHR) signaling pathway - wild type cell line counter screen (AID 1259384; calls by dose curve; note: potency is the fitted concentration of half-maximal effect)
Procedure, shortened: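 Wild-type HEK293 cells were plated 18 h at 37 C/5% CO2, pin-dosed with compound plus Ro20-1724 medium, held 30 min at room temperature, then given cAMP-d2 and anti-cAMP-cryptate; fluorescence was read after 1 h. Fifteen concentrations, triplicate.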

Structure (SMILES) | Potency [1] | Potency [2] | Potency [3] | outcome [4] | Potency [5] | Potency [6] | outcome [7] | Potency [8] | Potency [9] | Potency [10] | Potency [11] | Potency [12] | Potency [13] | Potency [14] | Potency [15] | Potency [16] | Potency [17]
CCOC(=O)CC(=O)c1cc(F)c(Cl)nc1Cl | inactive | inactive | inactive | inactive | inactive | inactive | inactive | inactive | inactive | inactive | inactive | inactive | inactive | inactive |  |  | 
CCCCCC(CO)CCC (configuration not stated) | inactive | inactive | inactive | inactive | inactive | inactive | inactive | inactive | inactive | inactive | inactive |  | inactive |  | inactive |  | 
Oc1ccc(C(O)CNCCCCCCNCC(O)c2ccc(O)c(O)c2)cc1O (configuration not stated) | inactive | inactive |  | inactive | 8.41 µM (active) | 29.8 µM (active) | inactive | inactive |  |  |  | inactive | inactive |  | inactive | inactive | 6.19 µM (active)
O=[N+]([O-])c1cccc(Cl)c1Cl | inactive | inactive | inactive | inactive | inactive | inactive | inactive | inactive | inactive | inactive | inactive | inactive | inactive | inactive | inactive |  | inactive
CCCCC(CC)(CO)CO | inactive | inactive | inactive | inactive | inactive | inactive | inactive | inactive |  |  | inactive | inactive | inactive |  | inactive |  | inactive
O=CNc1ccccc1 | inactive | inactive | inactive | inactive | inactive | inactive | inactive | inactive |  | inactive |  | inactive | inactive |  |  |  | 
CC/C(=C\C(=N/O)C(N)=O)C(C)[N+](=O)[O-] (configuration not stated) | inactive | inactive | inactive | inactive | inactive | inactive | inactive |  | inactive | inactive | inactive | inactive | inactive | inactive | inactive |  | 
CCCCCCOC(=O)CCC | inactive | inactive | inactive | inactive | inactive | inactive | inactive | inactive | inactive | inactive | inactive | inactive | inactive |  | inactive |  | 
CCCCCCCCCO | inactive | inactive | inactive | inactive | inactive | inactive | inactive | inactive | inactive | inactive | inactive |  | inactive | inactive | inactive |  | inactive
CCN(CC)C(C)=O | inactive | inactive | inactive | inactive | inactive | inactive | inactive | inactive | inactive | inactive | inactive | inactive | inactive |  | inactive |  | inactive
FC(F)(F)C(F)(F)C(F)(F)C(F)(F)C(F)(F)C(F)(F)CCI | inactive | inactive | inactive | inactive | inactive | inactive | inactive | inactive |  |  | inactive | inactive | inactive | inactive | inactive |  | inactive
S=C(S)NCCNC(=S)S | inactive | inactive | inactive | inactive | inactive | inactive | inactive | inactive | inactive | inactive |  | inactive | inactive |  | inactive |  | 
Cc1ncsc1CCO | inactive | inactive | inactive | inactive | inactive | inactive | inactive |  | inactive | inactive | inactive | inactive | inactive | inactive | inactive |  | inactive
CC[C@@H]1C[C@H](N(Cc2cc(C(F)(F)F)cc(C(F)(F)F)c2)C(C)=O)c2cc(C(F)(F)F)ccc2N1C(=O)OC(C)C | inactive | inactive | inactive | inactive | inactive | inactive | inactive |  |  |  | inactive | inactive | inactive | inactive |  |  | 
CCCc1ccccc1 | inactive | inactive | inactive | inactive | inactive | inactive | inactive | inactive |  | inactive |  | inactive | inactive | inactive | inactive |  | 
NCc1ccccc1 | inactive | inactive | inactive | inactive | inactive | inactive | inactive | inactive |  | inactive | inactive | inactive | inactive |  | inactive |  | inactive
CC(O)C1CCCCC1 (configuration not stated) | inactive | inactive | inactive | inactive | inactive | inactive | inactive | inactive | inactive | inactive | inactive | inactive | inactive |  | inactive |  | 
CC(=O)/C=C/C1C(C)=CCCC1(C)C (configuration not stated) | inactive | inactive | inactive | inactive | inactive | inactive | inactive |  |  |  | inactive | inactive | inactive | inactive |  |  | 
